14 molecules from PubChem BioAssay can be followed below.

The inhibition is the drop in the measured response relative to a control, in per cent.

A short description of assay [1]: inhibitors of TNFa-induced NFkB p65 translocation, primary screen, imaging, HUVEC, MLSMR starter and 10KST1 sets (AID 438).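 Also: compound added about 3h40 before a 20 min TNFalpha stimulation.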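 As to inhibition: signal is the nuclear over cytoplasmic p65 intensity ratio per well.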 Particulars: HUVEC TNFa-induced p65 nuclear translocation; cell count: measured here: nuclei count (cytotoxicity indicator), at 2.08 µM; inhibition: at 2 µM, stronger effect = higher value, 0% TNFa-plus-vehicle, 100% no-TNFa wells.
A short description of assay [2]: inhibitors of mutant huntingtin aggregation, primary screen, imaging, exon1htt(103Q)mCFP cells, high-content imaging (AID 483;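 active = visual image review flags a hit and inhibition of aggregation exceeds 20%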;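 also: compound exposure lasted 3 days before fixation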;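 as to nuclei count: percent of the per-plate median nuclei count of sample wells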). The following applies: exon1htt(103Q)mCFP cell line, aggregate imaging, at 2 µM; inhibition of aggregation: stronger effect = higher value; nuclei count: measured here: cell count, toxicity.
Assay [3] can be described thus: inhibitors of E-selectin induction by TNFa, primary screen, imaging, HUVEC, immunofluorescence, MLSMR starter and 10KST1 sets (AID 487;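 active = visually confirmed hit in the image check and inhibition above 20%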;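 as to inhibition: signal is fraction of cell area covered by stained E-selectin grains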;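 as to nuclei count: 100% = median nuclei count of all wells on the same plate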). Particulars: HUVEC TNFalpha-induced E-selectin immunofluorescence imaging, at 2 µM; inhibition: stronger effect = higher value; nuclei count: measured here: cell number, toxicity.
Assay [4] concerns the target Voltage-gated potassium channel subunit beta-2 (Rattus norvegicus) (UniProt P62483). Kind of assay: KvBeta enzyme negative modulators, primary screen, biochemical, NADPH fluorescence (AID 622;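 active = fluorescence slope higher than the sample average by over 3 SD, cut at about -0.22 in these data, passing the limit was not always enough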;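 also: slope of raw intensity against log time taken from 70 to 1610 s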). The following applies: recombinant KvBeta, 4-cyanobenzaldehyde reduction, at 10 µM, stronger effect = higher value.
The target is the same in assay [5]. Kind of assay: KvBeta positive modulators, primary screen, biochemical, NADPH fluorescence (AID 623;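 active = NADPH fluorescence slope more negative than the mean of all samples by about 3 SD, 99.7% confidence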;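 also: fluorescence intensity change per second fitted from 20 to 320 s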). The following applies: Recombinant KvBeta, NADPH fluorescence decrease slope, 10 min; at 10 µM; stronger effect = lower value.
In assay [6] the target is Alpha-2C adrenergic receptor (Homo sapiens) (UniProt P18825). Kind of assay: modulators of alpha2C/GIRK thallium flux, primary screen, cell-based, HEK293 alpha2C/GIRK1/2 (AID 624;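 active = fluorescence slope after compound addition differing from the mean of all screened samples at 99.7% confidence, in either direction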;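 also: slope of fluorescence ratio to pre-addition baseline per second over 15 to 24 s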). Particulars: thallium flux BTC fluorescence, at 10 µM, actives lie on both sides.
A short description of assay [7]: inhibitors of Sendai virus-induced IRF3 signaling, primary screen, TLR/RLR signaling modifier project, cell-based, Sendai virus stimulus, luciferase, 10K MLSCN set (AID 602276;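 active = inhibition at or above 50% at 10 µM; inactive = inhibition below 50%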;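 also: firefly luciferase from ISG56 promoter only with Renilla not read in this screen; 0% = Sendai virus plus DMSO and 100% = medium plus DMSO without virus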). Particulars: HEK293 RL24 IRF3 luciferase reporter, at 10 µM, stronger effect = higher value. On the technique in general: A reporter such as luciferase makes a cellular process visible.
Assay [8] is described as follows: inhibitors of poly I:C-induced TLR3 signaling, primary screen, cell-based, poly I:C stimulus, luciferase, 10K MLSCN set (AID 602277;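 active = inhibition of the reporter signal at or above 50%; inactive = inhibition below 50%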). The following applies: HEK293-TLR3 RL24 IRF3 luciferase reporter, at 10 µM, stronger effect = higher value.

Calls of active or inactive are those of the source.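 The calls were made as follows, unless noted: active = inhibition above 20% together with a positive visual image hit; inconclusive = visual image hit but inhibition not above 20%; inactive = no visual image hit.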

Chain of Voltage-gated potassium channel subunit beta-2 (Rattus norvegicus) (P62483 whole entry, looked up): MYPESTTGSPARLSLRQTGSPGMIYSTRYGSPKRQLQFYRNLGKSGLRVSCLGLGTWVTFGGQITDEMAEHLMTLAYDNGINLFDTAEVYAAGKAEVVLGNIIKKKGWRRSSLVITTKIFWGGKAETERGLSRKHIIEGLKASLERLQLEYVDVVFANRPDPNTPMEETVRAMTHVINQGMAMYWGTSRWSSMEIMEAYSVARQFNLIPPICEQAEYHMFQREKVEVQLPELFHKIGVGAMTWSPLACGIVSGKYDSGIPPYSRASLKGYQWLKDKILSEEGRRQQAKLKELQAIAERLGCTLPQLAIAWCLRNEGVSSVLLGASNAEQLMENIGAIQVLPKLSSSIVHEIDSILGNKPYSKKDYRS
Chain of Alpha-2C adrenergic receptor (Homo sapiens) (P18825 whole entry, looked up): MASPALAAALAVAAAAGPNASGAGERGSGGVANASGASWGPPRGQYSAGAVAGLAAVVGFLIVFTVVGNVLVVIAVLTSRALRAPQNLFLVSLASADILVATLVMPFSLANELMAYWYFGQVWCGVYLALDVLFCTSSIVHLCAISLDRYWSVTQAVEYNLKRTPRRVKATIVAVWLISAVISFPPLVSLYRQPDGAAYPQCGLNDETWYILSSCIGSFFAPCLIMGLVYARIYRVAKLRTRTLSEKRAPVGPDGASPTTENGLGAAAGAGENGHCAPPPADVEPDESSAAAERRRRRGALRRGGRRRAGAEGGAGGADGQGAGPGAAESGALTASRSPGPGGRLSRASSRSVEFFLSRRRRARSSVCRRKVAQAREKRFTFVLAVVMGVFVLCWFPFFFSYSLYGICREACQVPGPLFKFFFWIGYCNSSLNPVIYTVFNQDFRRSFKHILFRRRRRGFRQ

On to `CCN(Cc1nc2ccccc2c(=O)[nH]1)Cc1cc(=O)oc2cc(C)c(C)cc12`, for which the cell count in assay [1] turned out to be 288. Further, the inhibition was 6.6% (inactive) in assay [1], -33.2% (inactive) in assay [3], 5.41% (inactive) in assay [7] and 8.19% (inactive) in assay [8]. The inhibition of aggregation in assay [2] was 0.4% (inactive). For the same molecule, the nuclei count came to 107% in assay [2] and 126% in assay [3]. Moreover, the fluorescence slope in assay [4] was -0.435 (inactive). In addition, in assay [5], the NADPH fluorescence slope was -4.6e-05 (inactive). Further, in assay [6], the slope is 0.00456 (inactive).

As to `CN(Cc1nc(-c2ccncc2)no1)S(=O)(=O)c1ccccc1`, the cell count in assay [1] was 560. For the same molecule, the inhibition in assay [1] was 0.6% (inactive); in assay [3] it was -18.6% (inactive); in assay [7] it was 12.9% (inactive); in assay [8], 13.2% (inactive). In assay [2], the inhibition of aggregation was -16.9% (inactive). The nuclei count in assay [2] worked out at 103%; in assay [3], 104%. Moreover, in assay [4], the fluorescence slope is -0.654 (inactive). The NADPH fluorescence slope in assay [5] was -4.4e-05 (inactive). For the same molecule, the slope in assay [6] is 0.00664 (inactive).

For `COc1cccc(CNC(=O)C2CCN(C(=O)N(C)C)CC2)c1`, in assay [1], the cell count came out at 569. The inhibition in assay [1] was 8.3% (inactive); in assay [3], -15.7% (inactive); in assay [7] it was 11.6% (inactive); in assay [8] it was 32.8% (inactive). The inhibition of aggregation in assay [2] was -46.5% (inactive). Moreover, the figures for the nuclei count in assay [2] and in assay [3] were 52.8% and 109%, respectively. Also, the fluorescence slope in assay [4] was -0.345 (inactive). Moreover, the NADPH fluorescence slope in assay [5] was -6.9e-05 (inactive). The slope in assay [6] was 0.00563 (inactive).

Regarding `CC1CCN(c2nc3c(c(=O)n(C)c(=O)n3C)n2Cc2ccccc2)CC1`, in assay [1], the cell count came out at 666. Also, the inhibition is -3.5% (inactive) in assay [1], -81.5% (inactive) in assay [3], 12.3% (inactive) in assay [7] and 15.2% (inactive) in assay [8]. In addition, the inhibition of aggregation in assay [2] was -14.9% (inactive). In addition, the nuclei count turned out to be 83.4% in assay [2] and 139% in assay [3]. Further, in assay [4], the fluorescence slope is -0.39 (inactive). The NADPH fluorescence slope in assay [5] is -6.1e-06 (inactive). In assay [6], the slope is 0.00388 (inactive).

For `COc1ccc(C(=O)NCCc2nnc(SCc3nc4ccccc4c(=O)[nH]3)n2C)cc1`, in assay [1], the cell count stood at 357. In addition, the inhibition in assay [1] is -6.6% (inactive); in assay [3], -85.5% (inactive); in assay [7] it was 18.2% (inactive); in assay [8], 18.8% (inactive). The inhibition of aggregation in assay [2] is -8.1% (inactive). In addition, the results for the nuclei count in assay [2] and in assay [3] were 101% and 112%, respectively. Further, the fluorescence slope in assay [4] is -0.501 (inactive). Moreover, the NADPH fluorescence slope in assay [5] is -3.6e-05 (inactive). In addition, the slope in assay [6] was 0.00496 (inactive).

As to `Cc1ccccc1-n1c(=O)c2ccccc2n2nnnc12`, the cell count in assay [1] was 789. The inhibition in assay [1] is -6.4% (inactive); in assay [3], -23.1% (inactive); in assay [7], -17% (inactive); in assay [8], -4.05% (inactive). In addition, the inhibition of aggregation in assay [2] is -0.5% (inactive). For the same molecule, the results for the nuclei count in assay [2] and in assay [3] were 125% and 103%, respectively. Besides, the fluorescence slope in assay [4] was -0.517 (inactive). In assay [5], the NADPH fluorescence slope was 2.5e-05 (inactive). Besides, the slope in assay [6] was 0.00577 (inactive).

`CCCCC(NS(=O)(=O)c1ccc(OC)cc1)C(=O)O` (centres undefined): the cell count in assay [1] was 386. The inhibition was 8.8% (inactive) in assay [1], -31.9% (inactive) in assay [3], 7.54% (inactive) in assay [7] and 39% (inactive) in assay [8]. Also, the inhibition of aggregation in assay [2] is -16.5% (inactive). For the same molecule, the nuclei count amounted to 108% in assay [2] and 118% in assay [3]. The fluorescence slope in assay [4] was -0.448 (inactive). The NADPH fluorescence slope in assay [5] is -4e-05 (inactive). In assay [6], the slope is 0.0033 (inactive).

Take `COc1ccc(C)cc1-n1nnnc1SCC(=O)Nc1cc(C)on1`: in assay [1], the cell count came out at 452. The inhibition in assay [1] is 2.5% (inactive); in assay [3] it was -330% (inactive); in assay [7], 2.92% (inactive); in assay [8] it was 12.5% (inactive). Also, the inhibition of aggregation in assay [2] is -18% (inactive). Moreover, the figures for the nuclei count in assay [2] and in assay [3] were 96.7% and 150%, respectively. In addition, the fluorescence slope in assay [4] is -0.6 (inactive). The NADPH fluorescence slope in assay [5] was -3.5e-05 (inactive). The slope in assay [6] was 0.00592 (inactive).

For the molecule `CC(C)=CCCC(C)CN(C)CCc1ccccn1` (centres undefined), in assay [1], the cell count is 281. In addition, the inhibition in assay [1] is -2.1% (inactive); in assay [3] it was -75.4% (inactive); in assay [7], -1.84% (inactive); in assay [8], 20.8% (inactive). The inhibition of aggregation in assay [2] was 27.8% (inactive). Moreover, the results for the nuclei count in assay [2] and in assay [3] were 92.8% and 108%, respectively. Further, the fluorescence slope in assay [4] was -0.448 (inactive). The NADPH fluorescence slope in assay [5] is -0.000147 (inactive). The slope in assay [6] is 0.00676 (inactive).

In the case of `Cc1csc2nc(CSc3ccc(Cl)cc3)cn12`, the cell count in assay [1] came to 41. Also, the inhibition in assay [1] is -8.7% (inactive); in assay [3], -112% (inactive); in assay [7], -42.1% (inactive); in assay [8] it was -126% (inactive). Besides, the inhibition of aggregation in assay [2] is -15% (inactive). Moreover, the nuclei count in assay [2] worked out at 80.6%; in assay [3] it was 138%. The fluorescence slope in assay [4] is -0.601 (inactive). Also, in assay [5], the NADPH fluorescence slope was -2e-05 (inactive). In assay [6], the slope is 0.00271 (inactive).

For the molecule `CCOC(=O)C(C)(C)Sc1nc2c(cnn2-c2ccc(C)cc2)c(=O)[nH]1`, the cell count in assay [1] is 387. The inhibition in assay [1] was -1.6% (inactive); in assay [3] it was -44.8% (inactive); in assay [7], 9.78% (inactive); in assay [8], 34% (inactive). In addition, the inhibition of aggregation in assay [2] is -13.4% (inactive). In addition, the nuclei count in assay [2] and in assay [3] was 106% in each case. Further, in assay [4], the fluorescence slope is -0.626 (inactive). Further, the NADPH fluorescence slope in assay [5] is -2.5e-05 (inactive). Besides, the slope in assay [6] is 0.00578 (inactive).

For the molecule `COC(=O)Nc1sc2c(c1C(=O)N1CCOCC1)CCC(C)C2` (centres undefined), the cell count in assay [1] turned out to be 324. Further, the inhibition was -10.6% (inactive) in assay [1], 2.3% (inactive) in assay [3], 7.08% (inactive) in assay [7] and -3.14% (inactive) in assay [8]. In assay [2], the inhibition of aggregation was -10.8% (inactive). In addition, the figures for the nuclei count in assay [2] and in assay [3] were 118% and 75.2%, respectively. For the same molecule, in assay [4], the fluorescence slope was -0.409 (inactive). The NADPH fluorescence slope in assay [5] was 6.2e-06 (inactive). Further, the slope in assay [6] was 0.00394 (inactive).

With `Cc1ccc2cc(CN(Cc3ccc4c(c3)OCO4)Cc3nnnn3Cc3ccco3)c(=O)[nH]c2c1C`, the cell count in assay [1] was found to be 338. Besides, the inhibition in assay [1] is 0.9% (inactive); in assay [3] it was -79.9% (inactive); in assay [7], 39.3% (inactive); in assay [8] it was 79.5% (active). Also, in assay [2], the inhibition of aggregation was 29.2% (inactive). In addition, the nuclei count in assay [2] turned out to be 49%; in assay [3], 109%. In addition, in assay [4], the fluorescence slope was -0.389 (inactive). Moreover, the NADPH fluorescence slope in assay [5] is 4.5e-05 (inactive). Moreover, in assay [6], the slope was 0.00797 (inactive).

Turning to `O=C(COc1ccccc1)Nc1nc2ccccc2[nH]1`, in assay [1], the cell count was 626. Moreover, the inhibition was -2.6% (inactive) in assay [1], 0.2% (inactive) in assay [3], -49.9% (inactive) in assay [7] and -93.8% (inactive) in assay [8]. Moreover, the inhibition of aggregation in assay [2] is 2.7% (inactive). Further, the nuclei count came to 114% in assay [2] and 119% in assay [3]. Moreover, the fluorescence slope in assay [4] was -0.45 (inactive). Also, the NADPH fluorescence slope in assay [5] was -6.8e-05 (inactive). Moreover, the slope in assay [6] was 0.00605 (inactive).
